# Most compounds without a hit are left out; they make up all but 3.8% or so of the library.
# PAFAH2 FP inh: inhibitors of human PAFAH2; Q99487; recombinant PAFAH2, FP-rhodamine activity probe, fluorescence polarization; inhibition, % at 3.39 µM; hit rate 0.99% among 340,000; AID 492956;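 active = inhibition above the mean over all tested compounds plus 3 SD, cut at about 30% in these data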;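 note: inhibitors block probe labeling of enzyme so polarization drops; 0% = enzyme with DMSO and 100% = wells lacking PAFAH2 protein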
# Pemphigus Ab inh: inhibitors of pemphigus antibody binding to human desmoglein-3; P32926; binding (percent of control), % at 10 µM; hit rate 0.48% among 310,000; DSG3-coupled beads, scFv-anti-DSG3-GFP binding, flow cytometry; active compounds read low;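 active = binding more than 3 SD below its plate's average and above zero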;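 note: hits lower antibody fragment binding to DSG3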
# PAFAH1B3 FP inh: inhibitors of human PAFAH1B3; Q15102; recombinant PAFAH1B3, FP-rhodamine probe, fluorescence polarization; inhibition, % at 3.39 µM; hit rate 0.28% among 340,000;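 active = inhibition above the screen-wide average of all tested compounds plus 3 SD, cut at about 25% in these data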;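 note: 0% = enzyme with DMSO only and 100% = wells lacking PAFAH1B3 protein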
# Target sequence (Q15102 whole entry, looked up): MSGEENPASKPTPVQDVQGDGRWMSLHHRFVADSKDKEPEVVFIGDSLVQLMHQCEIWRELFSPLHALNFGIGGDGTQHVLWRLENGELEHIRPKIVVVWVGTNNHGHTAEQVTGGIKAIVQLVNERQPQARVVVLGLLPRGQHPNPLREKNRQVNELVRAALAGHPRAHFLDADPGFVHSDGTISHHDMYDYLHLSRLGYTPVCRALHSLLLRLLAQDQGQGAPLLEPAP
# PAFAH1B2 FP inh: PAFAH1B2 (human) inhibition; P68402; recombinant PAFAH1B2, FP-rhodamine activity probe, fluorescence polarization; inhibition, % at 3.39 µM; hit rate 1.2% among 340,000;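 active = inhibition above the mean of all tested compounds plus 3 SD, cut at about 24% in these data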;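 note: 0% = enzyme with DMSO and 100% = wells lacking PAFAH1B2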
# Target sequence (P68402 whole entry, looked up): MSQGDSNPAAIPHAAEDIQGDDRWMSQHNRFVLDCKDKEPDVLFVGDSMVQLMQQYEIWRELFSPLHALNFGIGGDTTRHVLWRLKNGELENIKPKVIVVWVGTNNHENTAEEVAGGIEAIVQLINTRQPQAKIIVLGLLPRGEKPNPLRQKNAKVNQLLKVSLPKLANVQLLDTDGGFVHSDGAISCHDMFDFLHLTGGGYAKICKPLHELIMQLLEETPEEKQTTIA
# PfM18AAP inh: blocks P. falciparum M18 aspartyl aminopeptidase. recombinant PfM18AAP, H-Glu-NHMec fluorogenic cleavage. inhibition, % at 7.35 µM. hit rate 1.2% among 290,000. AID 1822;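 active = inhibition above the campaign mean inhibition over all tested compounds plus 3 SD, cut at about 28% in these data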;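 note: 0% = plate median of test compound wells and 100% = 2 mM ZnCl2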
# pPAFAH inh: pPAFAH (human) enzyme inhibition; Q13093; recombinant pPAFAH, FP-rhodamine probe fluorescence polarization; inhibition, % at 3.39 µM; hit rate 1.5% among 330,000; AID 463082;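 active = inhibition above the mean inhibition across the screen plus 3 SD, cut at about 25% in these data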;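 note: inhibitors block binding of the rhodamine activity-based probe so polarization drops; 0% = enzyme with DMSO and 100% = wells lacking pPAFAH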
# Starred values were filed as active, the others as inactive; · = no result shown.
SMILES,PAFAH2 FP inh,Pemphigus Ab inh,PAFAH1B3 FP inh,PAFAH1B2 FP inh,PfM18AAP inh,pPAFAH inh
CCc1cc(C(=O)N/N=C/c2ccc(O)cc2O)c2ccccc2n1,3,96,9,3,22,9
COC(=O)[C@H](C)NC(=O)Nc1ccc(S(N)(=O)=O)cc1,3,97,-1,7,-2,5
Cc1cc(C(=O)O)ccc1-n1c(C)cc(C=C2C(=O)c3ccccc3C2=O)c1C,22,104,8,2,11,17
COc1ccccc1NS(=O)(=O)c1cc(NC(=O)C(C)(C)C)ccc1N1CCOCC1,-2,88,3,7,·,3
O=[N+]([O-])c1ccc(-c2nc(Nc3ccc(O)cc3)c3ccccc3n2)cc1,7,90,18,6,-6,·
O=C1C(CCCNC(=S)NCc2ccccc2)NC(=S)N1Cc1ccccc1 (stereo unspecified),2,93,8,25*,14,1
COc1cccc(CNc2cccc3cccnc23)c1O,16,99,4,7,31*,13
CCN(CCO)C(=O)c1ccc2nc(Cc3cccc(Cl)c3)oc2c1,6,92,3,2,-15,0
COc1cc(C)ccc1Oc1ccc([N+](=O)[O-])cc1,-2,·,11,7,·,·
Cc1c(NC(=O)/C(C#N)=C/c2ccc(-c3ccccc3Cl)o2)c(=O)n(-c2ccccc2)n1C,2,101,8,-1,-4,27*
O=S1(=O)CCOC[C@H](CC2CCCCC2)N1Cc1cccc(F)c1,2,107,2,24*,5,1
Cc1ccc(OCCSCc2nc3ccccc3[nH]2)cc1,-3,104,-3,11,2,5
CCCCc1ccc(S(=O)(=O)NCCCN2CCCC2=O)cc1,4,115,4,8,3,28*
Cc1occc1C(=O)NNC(=O)Nc1ccc(Cl)c(Cl)c1,-8,98,11,6,23,2
Cc1cccc(C(=O)NC(=S)Nc2cccc3nc(C)ccc23)c1,-2,109,-3,0,11,4
COC(=O)C(C)Oc1ccc2c3c(c(=O)oc2c1)CCCCC3 (stereo unspecified),3,96,-1,1,4,28*
O=C(COC(=O)c1cc(=O)[nH]c2ccccc12)NCc1cccs1,-4,96,2,5,-1,5
O=C(O)c1ccccc1C(=O)c1ccc(Oc2ccccc2)cc1,11,96,7,3,-2,-2
O=[N+]([O-])c1cc(CN(CCO)CCO)ccc1O,-2,97,-3,1,-3,5
CC1(OC(=O)CCc2ccccc2)C(=O)C=C2C=C(c3ccc(C#N)cc3)N(Cc3ccco3)C=C2C1=O (stereo unspecified),-3,97,-6,4,·,33*
O=C(O)c1cc(NC(=S)NC(=O)C(c2ccccc2)c2ccccc2)ccc1Cl,4,101,3,32*,4,-3
CN(CCOc1ccc(Cl)cc1)C(=O)c1cc(-c2ccco2)nc2ccccc12,7,102,2,11,·,26*
NNC(=S)Nc1ccc(S(=O)(=O)N2CCOCC2)cc1,-2,97,8,-1,3,-3
CC(CCc1ccccc1)NC(=O)COC(=O)c1ccc([N+](=O)[O-])cc1 (stereo unspecified),1,103,14,6,-2,11
Cc1ccc(OCC(=O)N2CCc3ccccc3C2)c(C)c1,-2,110,0,2,-2,1
SMILES,PAFAH2 FP inh,Pemphigus Ab inh,PAFAH1B3 FP inh,PAFAH1B2 FP inh,PfM18AAP inh,pPAFAH inh
CC1=NOC(=O)/C1=C/c1ccc(-c2ccc(Cl)cc2)o1,32*,75,11,10,13,12
C[C@H]1COC(=O)[C@@H](Cc2ccc(F)cc2)C/C=C\C[C@@H](CC(=O)N[C@@H](CO)Cc2ccccc2)C(=O)N1,3,107,4,25*,·,2
C[C@@H]1CN(Cc2nnnn2CC(=O)NCCCn2cccn2)C[C@H](C)O1,·,107,·,·,·,·
N#CC1=C(N)Oc2c(ccc3cccnc23)C1c1cccnc1 (stereo unspecified),8,·,10,2,9,10
CSc1ncccc1C(=O)OCC(=O)Nc1ccc(Cl)cn1,4,111,1,3,·,4
O=C(CNC(=O)c1ccc(Br)cc1)OC1CCOC1=O (stereo unspecified),·,98,·,·,·,·
C[C@H](CO)N1C[C@H](C)[C@@H](CN(C)C(=O)Nc2ccccc2)Oc2c(NS(=O)(=O)c3cn(C)cn3)cccc2C1=O,8,104,10,3,·,-7
COc1c(-c2ccc(O)cc2)oc2cc(O)cc(O)c2c1=O,2,107,3,-2,·,14
CCN(CC)S(=O)(=O)c1cccc(C(=O)OCC(=O)NCc2ccccc2OC)c1,20,98,4,5,·,32*
COc1ccccc1C#Cc1ccc2c(=O)c3ccccc3n(C)c2c1,-9,94,-5,1,30*,-4
Cc1ccc(C(=O)N/C(=C/c2ccc(N(C)C)cc2)C(=O)NCC2CCCO2)cc1 (stereo unspecified),1,35*,3,3,14,6
Cc1ccc(NC(=O)c2cc(-c3ccc(C)o3)nc3ccccc23)cc1,-4,101,4,-3,-11,10
CCOc1ccc(NS(=O)(=O)c2ccc(C(=O)N3CCC3)cc2)cc1,-5,115,5,1,11,46*
CN(C(=O)COC(=O)C1COc2ccccc2O1)c1c(N)n(Cc2ccccc2)c(=O)[nH]c1=O (stereo unspecified),-3,101,3,-6,·,-1
COc1ccc(/C=C(\C#N)C(=O)NCCc2ccccc2)cc1OCc1ccccc1,-27,97,-2,3,9,-8
C=CCOC(=O)C(=O)/C=C/c1ccc2c(c1)Cc1ccccc1-2,-5,97,0,0,4,27*
COC(=O)c1sc(-c2ccc(Cl)cc2)cc1NC(=O)/C=C/C(=O)O,-2,113,5,27*,-3,3
CN(Cc1c(C(=O)N/N=C/c2ccccc2O)nnn1-c1nonc1N)C1CCCCC1,·,100,·,·,·,·
O=C(CCc1c[nH]c2ccccc12)NCCc1ccc(Cl)cc1,10,104,3,28*,4,0
COC/C=C/C1=CC2=CC(=O)C(C)(OC(=O)c3cnc4ccccc4n3)C(=O)C2=CN1CCCCO (stereo unspecified),8,101,2,-5,·,7
N#Cc1ccc(C(=O)N2CCC3CC2c2cc(N4CCCCC4)ccc23)cc1 (stereo unspecified),·,117,·,·,·,·
Cc1ccc(C)c(S(=O)(=O)N2CCN(C(=O)CCNS(=O)(=O)c3ccc(C)c(C)c3)CC2)c1,6,125,6,3,·,27*
Oc1oc(-c2ccccc2)nc1C=Nc1cccc2ccccc12,18,116,10,4,7,5
COc1cc(/C=N/NS(=O)(=O)c2ccc(C(C)(C)C)cc2)cc([N+](=O)[O-])c1O,16,104,15,33*,8,2
Cc1noc(NS(=O)(=O)c2ccc(NC(=O)CC34CC5CC(CC(Br)(C5)C3)C4)cc2)c1C,10,·,5,33*,-11,-5
NC(=O)Cc1ccc(OCc2nn[nH]n2)cc1,·,96,·,·,·,·
CN(CCNC(=O)C1CCN(S(=O)(=O)c2cnc[nH]2)CC1)Cc1ccccc1,11,100,5,1,-6,11
O=C(O)c1cccc(-n2sc3ccccc3c2=O)c1,6,61*,6,0,·,5

# Source: PubChem BioAssay (several laboratories)
